What all share (conditions): mRNA level, 48 h; actives raise or lower the signal
Read-out in assay [1]: Insulin Like Growth Factor 1 (IGF1), IGF1 (gene 3479)
As to the kind of experiment: LTEA_HepaRG_IGF1: Life Technologies and Expression Analysis (LTEA) Assay for Insulin Like Growth Factor 1 (IGF1) using HepaRG (AID 2283506). Put shortly:
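Differentiated HepaRG cells in serum-free induction medium, exposed 48 h in duplicate to 8 half-log concentrations up to 100 uM in 0.5% DMSO. IGF1 mRNA by Fluidigm qRT-PCR, normalised to ACTB, GAPDH and POLR2A.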

Read-out in assay [2]: Intercellular Adhesion Molecule 1 (ICAM1), ICAM1 (gene 3383)
As to the kind of experiment: LTEA_HepaRG_ICAM1: Life Technologies and Expression Analysis (LTEA) Assay for Intercellular Adhesion Molecule 1 (ICAM1) using HepaRG (AID 2283507). Put shortly: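 Differentiated human HepaRG cells in serum-free induction medium exposed 48 h in duplicate to 8 half-log concentrations (top 100 uM, 0.5% DMSO). ICAM1 mRNA quantified by TaqMan qRT-PCR, normalized to ACTB, GAPDH and POLR2A; bidirectional fitting versus DMSO.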

Read-out in assay [3]: Insulin-like growth factor-binding protein 1 (IGFBP1), IGFBP1 (gene 3484)
As to the kind of experiment: LTEA_HepaRG_IGFBP1: Life Technologies and Expression Analysis (LTEA) Assay for Insulin-like growth factor-binding protein 1 (IGFBP1) using HepaRG (AID 2283508). Put shortly: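 HepaRG cells, plated 48 h then switched to serum-free induction medium, exposed in duplicate for 48 h to 8-point half-log series from 100 uM in 0.5% DMSO. mRNA measured by qRT-PCR, normalized to ACTB/GAPDH/POLR2A; bidirectional fit versus DMSO.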

Read-out in assay [4]: Interleukin 6 (IL6), IL6 (gene 3569)
As to the kind of experiment: LTEA_HepaRG_IL6: Life Technologies and Expression Analysis (LTEA) Assay for Interleukin 6 (IL6) using HepaRG (AID 2283509). Put shortly: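 HepaRG cells exposed in duplicate for 48 h to eight half-log concentrations, top 100 uM, in 0.5% DMSO serum-free induction medium. mRNA measured by qRT-PCR, normalized to ACTB, GAPDH and POLR2A. Bidirectional fit versus DMSO.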

Read-out in assay [5]: Interleukin 6 Receptor (IL6R), IL6R (gene 3570)
As to the kind of experiment: LTEA_HepaRG_IL6R: Life Technologies and Expression Analysis (LTEA) Assay for Interleukin 6 Receptor (IL6R) using HepaRG (AID 2283510).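 On AC50: TaqMan qRT-PCR signal normalized to ACTB GAPDH and POLR2A housekeeping genes.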 Put shortly: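 Differentiated HepaRG cells, plated 48 h, then exposed in duplicate for 48 h in serum-free induction medium to 8 half-log concentrations (top 100 uM, 0.5% DMSO). IL6R mRNA measured by TaqMan qRT-PCR, normalized to ACTB/GAPDH/POLR2A; bidirectional fit vs DMSO.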

Read-out in assay [6]: Potassium channel subfamily K member 1 (KCNK1), KCNK1 (gene 3775)
As to the kind of experiment: LTEA_HepaRG_KCNK1: Life Technologies and Expression Analysis (LTEA) Assay for Potassium channel subfamily K member 1 (KCNK1) using HepaRG (AID 2283511). Put shortly:
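Differentiated HepaRG cells, 48 h exposure in serum-free induction medium with 0.5% DMSO; 8 concentrations, half-log from 100 uM, duplicate. KCNK1 mRNA by qRT-PCR, normalized to ACTB, GAPDH, POLR2A; bidirectional fit vs DMSO.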

Read-out in assay [7]: Keratin 19 (KRT19), KRT19 (gene 3880)
As to the kind of experiment: LTEA_HepaRG_KRT19: Life Technologies and Expression Analysis (LTEA) Assay for Keratin 19 (KRT19) using HepaRG (AID 2283512). The procedure, abridged: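 Differentiated HepaRG cells in serum-free induction medium, exposed 48 h in duplicate to 8 half-log concentrations up to 100 uM in 0.5% DMSO. KRT19 mRNA by qRT-PCR, normalized to ACTB, GAPDH, POLR2A; bidirectional fit vs DMSO.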

Read-out in assay [8]: JUN Transcription Factor, JUN (gene 3725)
As to the kind of experiment: LTEA_HepaRG_JUN: Life Technologies and Expression Analysis (LTEA) Assay for JUN Transcription Factor using HepaRG (AID 2283513). Put shortly:
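HepaRG cells, 48 h post-plating, exposed 48 h in serum-free induction medium to 8-point half-log series (top 100 uM, 0.5% DMSO), duplicate; mRNA by qRT-PCR (TaqMan, Fluidigm), normalized to ACTB/GAPDH/POLR2A; bidirectional fit vs DMSO.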

Read-out in assay [9]: Lipase C (LIPC), LIPC (gene 3990)
As to the kind of experiment: LTEA_HepaRG_LIPC: Life Technologies and Expression Analysis (LTEA) Assay for Lipase C (LIPC) using HepaRG (AID 2283514). The procedure, abridged:
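HepaRG cells, 48 h after plating, treated in duplicate for 48 h in serum-free induction medium over 8 half-log concentrations from 100 uM, 0.5% DMSO. LIPC mRNA by TaqMan qRT-PCR normalized to ACTB/GAPDH/POLR2A; bidirectional fit versus DMSO.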

Read-out in assay [10]: Lipoprotein lipase (LPL), LPL (gene 4023)
As to the kind of experiment: LTEA_HepaRG_LPL: Life Technologies and Expression Analysis (LTEA) Assay for Lipoprotein lipase (LPL) using HepaRG (AID 2283515). Put shortly:
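Differentiated HepaRG cells, plated 48 h, then exposed 48 h in serum-free induction medium to 8 concentrations (top 100 uM, half-log steps) in 0.5% DMSO, duplicate. LPL mRNA measured by qRT-PCR, normalized to ACTB, GAPDH and POLR2A.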

Read-out in assay [11]: MicroRNA 122 (MIR122), gene 406906
As to the kind of experiment: LTEA_HepaRG_MIR122: Life Technologies and Expression Analysis (LTEA) Assay for MicroRNA 122 (MIR122) using HepaRG (AID 2283516). Further: the transcript read is the microRNA miR-122. The procedure, abridged: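 Differentiated human HepaRG cells in serum-free induction medium exposed 48 h to 8 half-log concentrations from 100 uM in 0.5% DMSO, duplicate. MIR122 quantified by Fluidigm TaqMan qRT-PCR, normalised to ACTB, GAPDH, POLR2A; fold change fitted bidirectionally versus DMSO.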

Read-out in assay [12]: matrix metalloproteinase-10 (MMP10), MMP10 (gene 4319)
As to the kind of experiment: LTEA_HepaRG_MMP10: Life Technologies and Expression Analysis (LTEA) Assay for matrix metalloproteinase-10 (MMP10) using HepaRG (AID 2283517). Put shortly:
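Differentiated HepaRG cells in serum-free induction medium exposed 48 h in duplicate to 8-point half-log series up to 100 uM in 0.5% DMSO. mRNA quantified by qRT-PCR, normalised to ACTB, GAPDH, POLR2A; bidirectional fit versus DMSO.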

Read-out in another assay: MYC, MYC (gene 4609)
As to the kind of experiment: LTEA_HepaRG_MYC: Life Technologies and Expression Analysis (LTEA) Assay for MYC using HepaRG (AID 2283518). Put shortly:
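Differentiated HepaRG cells exposed 48 h in serum-free induction medium to 8 concentrations (top 100 uM, half-log steps; 0.5% DMSO), duplicate. MYC mRNA measured by Fluidigm qRT-PCR, normalized to ACTB, GAPDH, POLR2A; bidirectional fit versus DMSO.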

Read-out in assay [13]: matrix metalloproteinase-3 (MMP3), MMP3 (gene 4314)
As to the kind of experiment: LTEA_HepaRG_MMP3: Life Technologies and Expression Analysis (LTEA) Assay for matrix metalloproteinase-3 (MMP3) using HepaRG (AID 2283519). Put shortly:
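HepaRG cells (~100,000/well) in serum-free induction medium were dosed in duplicate for 48 h with an 8-point half-log series from 100 uM, 0.5% DMSO. MMP3 mRNA was quantified by Fluidigm TaqMan qRT-PCR, normalized to three housekeeping genes.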

Read-out in assay [14]: Paternally Expressed 10 (PEG10), PEG10 (gene 23089)
As to the kind of experiment: LTEA_HepaRG_PEG10: Life Technologies and Expression Analysis (LTEA) Assay for Paternally Expressed 10 (PEG10) using HepaRG (AID 2283520). The procedure, abridged: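 Differentiated HepaRG cells exposed 48 h in serum-free induction medium to eight half-log concentrations topping at 100 uM, 0.5% DMSO, in duplicate. PEG10 mRNA quantified by TaqMan qRT-PCR, normalized to ACTB, GAPDH and POLR2A; bidirectional fit versus DMSO.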

Read-out in assay [15]: Nuclear factor NF-kappa-B p105 subunit (Homo sapiens) (UniProt P19838)
As to the kind of experiment: LTEA_HepaRG_NFKB1: Life Technologies and Expression Analysis (LTEA) Assay for Nuclear Factor Kappa B Subunit 1 (NFKB1) using HepaRG (AID 2283521).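 On outcome: TaqMan qRT-PCR transcript normalised to ACTB GAPDH and POLR2A housekeeping genes.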 Put shortly:
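NFKB1 transcript was measured by TaqMan qRT-PCR on Fluidigm arrays, normalised to three housekeeping genes and fitted in both directions against 0.5% DMSO. HepaRG cells were dosed in duplicate for 48 h in serum-free induction medium, eight half-log steps from 100 uM.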

Read-out in assay [16]: Protein phosphatase 2A (PPP2R4), PTPA (gene 5524)
As to the kind of experiment: LTEA_HepaRG_PPP2R4: Life Technologies and Expression Analysis (LTEA) Assay for Protein phosphatase 2A (PPP2R4) using HepaRG (AID 2283522). Put shortly: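 Differentiated human HepaRG cells in serum-free induction medium were exposed 48 h to 8 concentrations (top 100 µM, half-log steps, duplicate) in 0.5% DMSO. PPP2R4 mRNA was measured by TaqMan qRT-PCR, normalised to ACTB, GAPDH and POLR2A, and fitted bidirectionally versus DMSO.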

Read-out in assay [17]: Phosphatase and tensin (PTEN), PTEN (gene 5728)
As to the kind of experiment: LTEA_HepaRG_PTEN: Life Technologies and Expression Analysis (LTEA) Assay for Phosphatase and tensin (PTEN) using HepaRG (AID 2283523). Put shortly:
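HepaRG cells, 48 h after plating, exposed in duplicate for 48 h in serum-free induction medium to 8 half-log concentrations up to 100 uM (0.5% DMSO). PTEN mRNA by qRT-PCR, normalized to ACTB, GAPDH, POLR2A; bidirectional fit versus DMSO.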

Read-out in assay [18]: solute carrier (SLC22A1), SLC22A1 (gene 6580)
As to the kind of experiment: LTEA_HepaRG_SLC22A1: Life Technologies and Expression Analysis (LTEA) Assay for solute carrier (SLC22A1) using HepaRG (AID 2283524). Put shortly: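 Differentiated human HepaRG cells in serum-free induction medium, exposed 48 h in duplicate to 8-point half-log series from 100 µM top in 0.5% DMSO. SLC22A1 mRNA by TaqMan qRT-PCR normalized to ACTB, GAPDH, POLR2A; bidirectional fit versus DMSO.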

Read-out in assay [19]: Pyruvate Dehydrogenase Kinase 4 (PDK4), PDK4 (gene 5166)
As to the kind of experiment: LTEA_HepaRG_PDK4: Life Technologies and Expression Analysis (LTEA) Assay for Pyruvate Dehydrogenase Kinase 4 (PDK4) using HepaRG (AID 2283525). Put shortly:
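HepaRG cells plated 48 h, then switched to serum-free induction medium and exposed in duplicate for 48 h to 8 half-log concentrations from 100 uM in 0.5% DMSO. PDK4 mRNA measured by qRT-PCR, normalized to ACTB, GAPDH and POLR2A; bidirectional fit versus DMSO.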

The source made the active and inactive calls. How the source made its calls: active means hit-call score of the fitted dose curve at least 0.9, where 1 is the maximum; inactive means score below 0.9.

Chain of Nuclear factor NF-kappa-B p105 subunit (Homo sapiens) (P19838 whole entry, looked up): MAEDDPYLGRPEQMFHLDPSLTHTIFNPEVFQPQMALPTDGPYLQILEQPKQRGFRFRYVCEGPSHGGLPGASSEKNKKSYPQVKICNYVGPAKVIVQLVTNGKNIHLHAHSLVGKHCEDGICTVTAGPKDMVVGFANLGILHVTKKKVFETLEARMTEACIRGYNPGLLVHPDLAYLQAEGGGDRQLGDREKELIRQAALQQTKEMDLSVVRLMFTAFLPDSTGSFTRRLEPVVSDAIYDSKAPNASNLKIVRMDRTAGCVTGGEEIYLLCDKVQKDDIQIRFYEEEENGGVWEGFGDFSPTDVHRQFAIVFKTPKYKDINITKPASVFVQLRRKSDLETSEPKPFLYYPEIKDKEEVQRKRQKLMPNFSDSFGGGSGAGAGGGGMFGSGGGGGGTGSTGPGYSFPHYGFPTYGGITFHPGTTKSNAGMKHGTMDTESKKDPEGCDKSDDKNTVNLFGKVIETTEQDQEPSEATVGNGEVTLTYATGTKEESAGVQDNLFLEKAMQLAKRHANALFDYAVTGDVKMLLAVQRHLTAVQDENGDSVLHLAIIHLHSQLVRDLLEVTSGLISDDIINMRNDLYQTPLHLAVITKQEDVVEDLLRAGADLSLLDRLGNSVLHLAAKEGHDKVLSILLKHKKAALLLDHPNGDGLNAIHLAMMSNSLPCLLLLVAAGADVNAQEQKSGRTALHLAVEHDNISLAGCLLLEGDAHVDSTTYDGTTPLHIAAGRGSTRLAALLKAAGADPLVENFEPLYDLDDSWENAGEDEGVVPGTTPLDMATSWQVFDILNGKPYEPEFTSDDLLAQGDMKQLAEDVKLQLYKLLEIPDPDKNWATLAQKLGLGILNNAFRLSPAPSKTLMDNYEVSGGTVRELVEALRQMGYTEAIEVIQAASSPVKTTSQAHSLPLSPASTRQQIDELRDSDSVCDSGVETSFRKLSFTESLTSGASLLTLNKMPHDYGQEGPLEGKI

For the molecule `O=c1c(-c2ccc(O)cc2)coc2cc(O)cc(O)c12`, the molecule was classed as inactive in assay [1], in [2], in assay [3], in [4], in assay [5] and in assay [6]. Also, the call in assay [7], in [8], in [9], in [10], in assay [11] and in assay [12] was inactive. Further, the outcome was “inactive” in the assay with MYC, MYC (gene 4609); “inactive” in assay [13]; “inactive” in assay [14]; “inactive” in [15]; “inactive” in [16]; “inactive” in assay [17]. The outcome in assay [18] and in [19] was inactive.

On to `COc1ccc2cc(S(=O)(=O)N[C@H](CC(=O)N[C@H](Cc3ccc(CN4[C@H](C)CCC[C@@H]4C)cc3)C(=O)N(C)C(C)C)c3ccc4c(c3)OCO4)ccc2c1`, for which the AC50 was 21.2 µM (active) in assay [1]; 12 µM (active) in assay [2]; 13 µM (active) in assay [3]; 30.9 µM (active) in assay [4]; 82.5 µM (active) in assay [5]; 19.7 µM (active) in [6]. The AC50 in assay [8] was 57.8 µM (active); in assay [10] it was 24.1 µM (active); in [12], 24.3 µM (active); in [14], 11.5 µM (active); in [15], 31.2 µM (active); in assay [16] it was 34.3 µM (active). For the same molecule, the figures for the AC50 in assay [17], in assay [18] and in [19] were 15 µM (active), 26.4 µM (active) and 86.6 µM (active), respectively. Also, the molecule was classed as inactive in assay [9] and in [13].

Take `CC(C)(C)c1cc(/C=C2\SC(N)=NC2=O)cc(C(C)(C)C)c1O`: the AC50 was 93.3 µM (active) in [1]; 29.9 µM (active) in assay [2]; 85.1 µM (active) in assay [3]; 29.8 µM (active) in [4]; 66.6 µM (active) in assay [8]; 49.9 µM (active) in assay [12]. The AC50 with MYC, MYC (gene 4609) is 28.9 µM (active); in assay [13] it was 3.52 µM (active); in assay [15] it was 93.6 µM (active); in assay [16] it was 96.5 µM (active); in assay [17] it was 18.4 µM (active); in assay [18] it was 25.3 µM (active). The concentration at half-maximal activity (AC50) in assay [19] is 12.4 µM (active). Further, the outcome in assay [5], in assay [6], in [7], in assay [9], in assay [10] and in assay [14] was inactive.

Usually AC50 stands for the concentration at which the activity in the assay is half-maximal.

For the origin of these results see PubChem BioAssay (EPA / NIEHS).
